The nature of assay [1]: Nuclear factor erythroid 2-related factor 2/antioxidant responsive element (Nrf2/ARE) small molecule agonists: qHTS cell viability counter screen in human keratinocytes (AID 1919968; active = well fitted curve in the direction sought with a large enough effect in the repeat runs; an effect the other way counts as inactive or inconclusive; also: nearly all actives have a fitted effect of over 55% in size; also: potency is read from the fitted curve at half-maximal effect). In short, it runs like this:
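After a 5 h attachment period, ARE-reporter keratinocytes were dosed with compounds in DMSO and then cultured 23 h at 37 C. Cell viability came from CellTiter-Fluor signal read after a further 1 h.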
(qHTS replaces the single test concentration by a dilution series.)

Assay [2] in a line: Nuclear factor erythroid 2-related factor 2/antioxidant responsive element (Nrf2/ARE) small molecule agonists: luciferase reporter gene qHTS assay in human keratinocytes (AID 1919969). Also: nearly all actives have a fitted effect of over 35% in size. Also: potency is read from the fitted curve at half-maximal effect. A general note: In a reporter assay the amount or activity of a reporter protein is the signal.
The target in assay [3] is Gonadotropin-releasing hormone receptor (Homo sapiens) (UniProt P30968). The assay is described as follows: Human gonadotropin-releasing hormone receptor (GnRHR) small molecule agonists, calcium flux assay in GnRHR-HEK293 cells (AID 1920063). Also: nearly all actives have a fitted effect of over 35% in size. Summed up:
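We seeded human GnRHR-expressing HEK293 cells for 18 hours, loaded them with calcium dye for an hour at 37 C, added test compounds, and recorded fluorescence intensity kinetically for three minutes.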
On the technique in general: A change in cytosolic calcium serves as a functional read-out for many receptors and channels.

Assay [4] deals with KiSS-1 receptor (Homo sapiens) (UniProt Q969F8). Put plainly: Human kisspeptin (KISS1R) small molecule agonists, calcium flux assay in KISS1R-HEK293 cells (AID 1920064; active = well fitted curve in the direction sought with a large enough effect in the repeat runs; an effect the other way counts as inactive or inconclusive). In short, it runs like this:
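Kinetic calcium assay, 1 s sampling over 3 min at Ex/Em 480/540, in HEK293 cells engineered with human KISS1R; compounds delivered in DMSO after 1 h dye loading.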

The nature of assay [5]: G protein-coupled receptor (GPCR) small molecule agonists, calcium flux assay: HEK293 wild type cell line counter screen (AID 1920065). Summed up: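 Calcium-sensitive dye, loaded 1 h at 37 C into cells cultured 18 h, reports compound-evoked calcium release as fluorescence (Ex/Em 480/540), measured over 3 min. Agonist mode; 15-point titrations, triplicate.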
Assay [6] is described as follows: p53 small molecule agonists, cell-based qHTS assay with human liver microsomes (AID 1963577).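 Also: p53 response element beta-lactamase reporter cells with liver microsomes plus NADPH.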 In short, it runs like this:
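HLM-supplemented p53RE-bla reporter assay: 16 h compound exposure at 37 C, microsomes and NADPH each 0.5 mg/mL final, read by fluorescence intensity.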

Assay [7] is described as follows: p53 small molecule agonists, cell-based qHTS assay with rat liver microsomes (AID 1963578). Summed up: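 Quantitative HTS of the Tox21 10K library: p53RE-bla cells, rat liver microsomes plus NADPH at 0.5 mg/mL final each, 16 h at 37 C, beta-lactamase fluorescence detection.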
Assay [8] is described as follows: p53 small molecule agonists, cell-based qHTS assay with human liver microsomes: qHTS cell viability counter screen (AID 1963579). Also: nearly all actives have a fitted effect of over 45% in size. Summed up: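 Viability of p53RE-bla cells is measured as CellTiter-Glo luminescence following a 16 h, 37 C incubation with compound, liver microsomes from human donors and NADPH.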
Assay [9] is described as follows: p53 small molecule agonists, cell-based qHTS assay with rat liver microsomes: qHTS cell viability counter screen (AID 1963580). Also: nearly all actives have a fitted effect of over 45% in size. Summed up:
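HCT-116 p53RE-bla, 4,000 cells/well, 5 h pre-incubation; cpd + rat liver microsomes 0.5 mg/mL + NADPH 0.5 mg/mL (final); 16 h, 37 C; CellTiter-Glo, 30 min RT; luminescence.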

Assay [10] is described as follows: p53 small molecule agonists, cell-based qHTS assay: qHTS cell viability counter screen (AID 1963581). Also: nearly all actives have a fitted effect of over 45% in size. In short, it runs like this:
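Following 5 h attachment, HCT-116 p53RE-bla cells took up compound for 16 h at 37 C; the reporter was read with B/G FRET substrate (2 h RT), and viability then via CellTiter-Glo ATP luminescence.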

Assay [11] can be described thus: p53 small molecule agonists, cell-based qHTS assay (AID 1963582; active = well fitted activation curve with a large enough effect in the signal ratio in the repeat runs, not every such curve was filed as active; the % refers to the signal ratio). Summed up:
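In this cell-based concentration-response screen, a p53 response element drives beta-lactamase; cells received DMSO-borne compounds after 5 h culture and were incubated a further 16 h before FRET substrate development.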

Assay [12] deals with 5-hydroxytryptamine receptor 2A (Homo sapiens) (UniProt P28223). The assay is described as follows: 5-hydroxytryptamine receptor 2A (HTR2A) small molecule antagonists, cell-based qHTS assay (AID 1963586). Also: nearly all actives have a fitted effect of over 45% in size. Summed up:
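Antagonist-mode intracellular calcium assay: DOI (4 nM) added after 5 min compound pre-incubation at room temperature to dye-loaded HTR2A-CHO cells. Fluorescence followed for 3 min, sampled every second.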

For assay [13] the target is unchanged. Put plainly: 5-hydroxytryptamine receptor 2A (HTR2A) small molecule agonists, cell-based qHTS assay (AID 1963587). Also: nearly all actives have a fitted effect of over 30% in size. Also: potency is read from the fitted curve at half-maximal effect. Summed up: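 Kinetic calcium-flux fluorescence (2 min, 1 sec intervals) after compound addition in agonist mode. HTR2A-CHO cells were cultured 18 h, then dye-loaded 1 h at 37 C.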
Assay [14] deals with Muscarinic acetylcholine receptor M1 (Homo sapiens) (UniProt P11229). The assay is described as follows: Cholinergic receptor muscarinic 1 (CHRM1) small molecule antagonists, cell-based qHTS assay (AID 1963588). Also: nearly all actives have a fitted effect of over 40% in size. Summed up:
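CHRM1-CHO calcium-flux assay, antagonist mode. Cells were seeded 18 h, dye-loaded 1 h at 37 C and given compound for 5 min at RT, then acetylcholine was added at 50nM. FDSS fluorescence was read 3 min; 15 concentrations, three runs.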

Assay [15] is described as follows: cAMP Responsive Elements (CRE) small molecule agonists, cell-based qHTS assay (AID 1963590). Summed up:
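A CRE-responsive beta-lactamase reporter in HEK 293T cells was used. Treatment ran 3 h at 37 C; detection used LiveBLAzer B/G FRET substrate for 2 h at room temperature.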

The nature of assay [16]: cAMP Responsive Elements (CRE) small molecule antagonists, cell-based qHTS assay (AID 1963591; active = well fitted inhibition curve with a large enough effect in the signal ratio in the repeat runs, not every such curve was filed as active; the % refers to the signal ratio). In short, it runs like this:
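HEK293T cells carrying a CRE-driven beta-lactamase reporter receive compound and NKH477 (0.25 uM final) for 3 h. Fluorescence from LiveBLAzer B/G FRET substrate is read after 2 h at room temperature.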

For assay [17], the target named is Beta-2 adrenergic receptor (Homo sapiens) (UniProt P07550). The assay is described as follows: Adrenergic beta2 receptor (ADRB2) small molecule antagonists, cell-based qHTS assay (AID 1963592). Also: series mostly up to about 92 µM; nearly all actives have a fitted effect of over 50% in size. In short, it runs like this: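 Cells (CHO, stable ADRB2 overexpression) incubated 18-20hr at 37C; compounds added from DMSO; agonist mix (1nM isoproterenol, 100uM IBMX, 25uM Ro-20-1724) added; 0.5hr RT; d2-cAMP and anti-cAMP-cryptate added; 1hr RT; 665/615 nm read.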
Chain of Beta-2 adrenergic receptor (Homo sapiens) (P07550 whole entry, looked up): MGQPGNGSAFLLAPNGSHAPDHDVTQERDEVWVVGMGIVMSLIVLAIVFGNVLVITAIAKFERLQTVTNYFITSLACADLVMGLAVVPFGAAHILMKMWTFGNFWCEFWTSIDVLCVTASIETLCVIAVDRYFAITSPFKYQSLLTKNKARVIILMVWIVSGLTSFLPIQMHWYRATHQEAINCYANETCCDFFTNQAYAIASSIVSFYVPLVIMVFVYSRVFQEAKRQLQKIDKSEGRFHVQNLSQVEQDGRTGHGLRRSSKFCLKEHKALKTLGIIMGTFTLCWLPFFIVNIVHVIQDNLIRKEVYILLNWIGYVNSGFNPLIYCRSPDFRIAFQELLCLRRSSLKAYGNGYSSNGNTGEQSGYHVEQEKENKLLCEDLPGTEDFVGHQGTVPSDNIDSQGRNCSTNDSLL

Assay [18] has as its target D(2) dopamine receptor (Homo sapiens) (UniProt P14416). Put plainly: Dopamine D2 receptor (DRD2) small molecule agonists, cell-based qHTS assay (AID 1963594). Also: nearly all actives have a fitted effect of over 35% in size. In short, it runs like this: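 cAMP accumulation in DRD2-HEK293 cells measured by HTRF after 1 h detection; compounds added 10 min before NKH477 (200nM […]) forskolin-analogue stimulation, 30 min at room temperature, with Ro20-1724 present at 0.1 mM final.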

The target is the same in assay [19]. The assay is described as follows: Dopamine D2 receptor (DRD2) small molecule antagonists, cell-based qHTS assay (AID 1963595; active = well fitted inhibition curve with a large enough effect in the signal ratio in the repeat runs, with a control signal flat; the % refers to the signal ratio). In short, it runs like this:
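Stable D2 receptor HEK293 line, 24 h after seeding. Compound preincubated 10 min, then quinpirole (12 nM) with forskolin analogue NKH477 (200 nM), 30 min, room temperature. Detection by time-resolved FRET of cAMP.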

The target in assay [20] is Muscarinic acetylcholine receptor M1 (Homo sapiens) (UniProt P11229). Put plainly: Cholinergic receptor muscarinic 1 (CHRM1) small molecule agonists, cell-based qHTS assay (AID 1963589). Also: nearly all actives have a fitted effect of over 35% in size. Summed up:
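Measures agonist-induced intracellular calcium rise. Stable human CHRM1 CHO line, 1 h dye load at 37 C, compounds from DMSO, kinetic fluorescence read.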

“And” between values parts separate entries of the source, which are not always exact repeats. Equal values may be shown once. Inconclusive results are not listed. The source holds several records for some structures; these can differ, active in one and inactive in another. The source made the active and inactive calls. Unless noted, calls follow the shape of the full dose curve.

Chain of 5-hydroxytryptamine receptor 2A (Homo sapiens) (P28223 whole entry, looked up): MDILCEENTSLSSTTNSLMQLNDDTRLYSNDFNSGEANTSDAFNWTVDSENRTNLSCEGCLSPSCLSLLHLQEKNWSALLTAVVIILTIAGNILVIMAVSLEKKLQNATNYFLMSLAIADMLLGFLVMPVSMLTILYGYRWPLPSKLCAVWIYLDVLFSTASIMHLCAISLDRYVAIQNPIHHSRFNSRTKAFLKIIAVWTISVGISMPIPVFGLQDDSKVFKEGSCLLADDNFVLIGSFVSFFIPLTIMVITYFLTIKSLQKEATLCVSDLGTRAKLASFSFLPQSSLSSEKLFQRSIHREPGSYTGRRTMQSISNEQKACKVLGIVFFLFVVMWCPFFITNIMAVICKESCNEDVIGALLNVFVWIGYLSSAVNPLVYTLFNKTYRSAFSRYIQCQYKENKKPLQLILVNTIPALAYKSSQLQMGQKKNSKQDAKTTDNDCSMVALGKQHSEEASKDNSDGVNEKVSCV
Chain of Gonadotropin-releasing hormone receptor (Homo sapiens) (P30968 whole entry, looked up): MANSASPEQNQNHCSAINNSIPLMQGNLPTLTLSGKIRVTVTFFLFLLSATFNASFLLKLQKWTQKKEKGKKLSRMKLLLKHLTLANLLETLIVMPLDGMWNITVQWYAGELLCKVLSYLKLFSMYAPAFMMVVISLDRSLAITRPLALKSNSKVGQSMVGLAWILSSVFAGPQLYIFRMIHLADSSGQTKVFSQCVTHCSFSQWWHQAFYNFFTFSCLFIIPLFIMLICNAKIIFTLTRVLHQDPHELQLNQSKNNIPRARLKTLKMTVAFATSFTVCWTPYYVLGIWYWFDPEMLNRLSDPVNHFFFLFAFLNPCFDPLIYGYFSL
Chain of Muscarinic acetylcholine receptor M1 (Homo sapiens) (P11229 whole entry, looked up): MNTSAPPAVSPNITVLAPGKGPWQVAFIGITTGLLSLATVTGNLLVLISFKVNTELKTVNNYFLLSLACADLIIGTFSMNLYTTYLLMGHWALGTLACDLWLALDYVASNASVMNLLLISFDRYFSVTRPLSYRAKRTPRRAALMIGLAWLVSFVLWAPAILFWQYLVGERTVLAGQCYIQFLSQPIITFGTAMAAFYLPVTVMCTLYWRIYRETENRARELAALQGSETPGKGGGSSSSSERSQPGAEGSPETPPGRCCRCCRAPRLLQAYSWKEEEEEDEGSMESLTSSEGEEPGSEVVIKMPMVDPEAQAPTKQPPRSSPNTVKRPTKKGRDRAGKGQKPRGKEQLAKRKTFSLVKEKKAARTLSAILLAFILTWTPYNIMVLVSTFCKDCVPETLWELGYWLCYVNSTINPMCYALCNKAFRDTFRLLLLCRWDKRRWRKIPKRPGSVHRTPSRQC
Chain of KiSS-1 receptor (Homo sapiens) (Q969F8 whole entry, looked up): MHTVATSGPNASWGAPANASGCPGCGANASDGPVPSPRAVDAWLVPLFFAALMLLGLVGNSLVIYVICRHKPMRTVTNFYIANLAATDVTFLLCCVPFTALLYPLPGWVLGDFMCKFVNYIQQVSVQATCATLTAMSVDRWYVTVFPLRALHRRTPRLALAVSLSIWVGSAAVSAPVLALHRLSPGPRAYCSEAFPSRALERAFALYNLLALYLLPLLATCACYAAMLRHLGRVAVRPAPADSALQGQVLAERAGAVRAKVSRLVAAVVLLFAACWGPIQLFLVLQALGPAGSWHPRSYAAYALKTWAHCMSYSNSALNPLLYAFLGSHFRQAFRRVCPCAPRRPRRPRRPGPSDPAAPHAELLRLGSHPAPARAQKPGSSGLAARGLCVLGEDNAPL
Chain of D(2) dopamine receptor (Homo sapiens) (P14416 whole entry, looked up): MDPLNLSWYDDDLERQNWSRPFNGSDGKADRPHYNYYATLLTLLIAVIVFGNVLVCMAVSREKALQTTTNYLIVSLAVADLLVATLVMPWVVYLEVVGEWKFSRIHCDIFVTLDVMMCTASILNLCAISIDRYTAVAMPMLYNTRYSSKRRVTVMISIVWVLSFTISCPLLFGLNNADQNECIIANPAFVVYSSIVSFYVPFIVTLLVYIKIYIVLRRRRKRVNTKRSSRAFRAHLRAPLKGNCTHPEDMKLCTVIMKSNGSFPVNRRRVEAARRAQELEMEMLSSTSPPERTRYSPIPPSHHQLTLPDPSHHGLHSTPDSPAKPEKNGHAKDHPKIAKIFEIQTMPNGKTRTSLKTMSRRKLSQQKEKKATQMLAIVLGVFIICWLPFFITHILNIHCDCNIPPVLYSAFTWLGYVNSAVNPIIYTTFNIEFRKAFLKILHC

On to `C=CCOC(=O)CCCCCCCC`, for which the Potency entry in [1], in assay [2], in assay [3], in [4], in [5] and in assay [6] was “inactive” throughout. The Potency result in [7], in assay [8], in assay [9], in assay [10], in [11] and in assay [12] was “inactive” in each case. The Potency result in [13], in assay [14], in [15], in assay [16], in assay [17] and in assay [18] was “inactive” each time. Also, the Potency entry in assay [19] was “inactive”.

Take `CC(C)(C)c1cc(C(C)(C)C)c(O)c(C(C)(C)C)c1`: the Potency entry in assay [1] was “inactive and 48.6 µM (active)”; in assay [2], 30.6 µM (active); in assay [13], 5.49 µM (active). Further, the Potency result in assay [3], in assay [4], in assay [5], in [6], in [7] and in [8] was “inactive” each time. The Potency entry in assay [9], in [10], in assay [11], in assay [12], in assay [20] and in assay [15] was “inactive” in each case. Further, the Potency result in assay [16], in [17] and in assay [18] was “inactive” in each case.

With `Cc1cc(C)c(S(=O)(=O)O)cc1N=Nc1cc(S(=O)(=O)O)c2ccccc2c1O`, the Potency in assay [1] was 30.6 µM (active). In addition, the Potency result in assay [2], in assay [3], in [4], in assay [5], in [6] and in assay [7] was “inactive” in each case. The Potency result in assay [8], in assay [9], in assay [10], in assay [11], in assay [12] and in [13] was “inactive” each time. For the same compound, the Potency result in assay [20], in assay [15], in assay [16] and in [17] was “inactive” each time.

For `CC(=O)c1cccc([N+](=O)[O-])c1`, the Potency entry in [1], in [2], in [3], in assay [4], in assay [5] and in assay [6] was “inactive” each time. Besides, the Potency result in assay [7], in assay [8], in [9], in assay [10], in [11] and in assay [12] was “inactive” each time. In addition, the Potency entry in assay [13], in assay [14], in assay [15], in [16], in assay [18] and in assay [19] was “inactive” in each case.

For `CCOC(=O)c1ccccc1C`, the Potency result in [1], in assay [2], in assay [3], in assay [4], in assay [5] and in assay [6] was “inactive” throughout. The Potency result in assay [7], in assay [8], in assay [9], in assay [10], in assay [11] and in assay [12] was “inactive” throughout. Besides, the Potency entry in assay [13], in [20], in assay [15], in assay [16], in assay [17] and in assay [18] was “inactive” in each case. In assay [19], the Potency entry was “inactive”.

As to `Cc1ccccc1C(N)=O`, the Potency result in [1], in assay [2], in assay [3], in [4], in assay [5] and in [6] was “inactive” throughout. In addition, the Potency result in assay [7], in assay [8], in assay [9], in assay [10], in assay [11] and in [12] was “inactive” each time. For the same compound, the Potency result in assay [13], in [14], in [15], in assay [16] and in [19] was “inactive” each time.

Regarding `F[Si-2](F)(F)(F)(F)F`, the Potency entry in assay [1], in assay [2], in assay [3], in assay [4], in assay [5] and in assay [6] was “inactive” each time. Further, the Potency result in assay [7], in assay [8], in assay [9], in assay [10], in assay [11] and in assay [12] was “inactive” in each case. For the same compound, the Potency result in assay [13], in assay [20], in assay [15], in assay [16], in assay [17] and in [18] was “inactive” throughout. Also, in assay [19], the Potency result is “inactive”.

As to `C/C(=N\O)[C@@H](C)NCC(C)(C)CN[C@H](C)/C(C)=N/O`, the Potency entry in assay [1], in assay [2], in [3], in assay [4], in assay [5] and in assay [6] was “inactive” in each case. Besides, the Potency result in assay [7], in assay [8], in [9], in assay [10], in assay [11] and in [12] was “inactive” throughout. The Potency entry in assay [13], in [14], in [15], in [16], in assay [17] and in assay [18] was “inactive” in each case. The Potency result in assay [19] was “inactive”.

For the origin of these results see PubChem BioAssay (Tox21).
